# PubChem BioAssay
# The source made the active and inactive calls.
# Key:
# [1] = E. coli DRC41 culture turbidity changes, primary screen, E. coli filamentation inducer project, strain DRC41, OD650, 48 h (AID 1152);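 note: E. coli MC1000 strain DRC41 lacking acrAB efflux pump and sulA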; conditions: E. coli DRC41 (acrAB sulA), higher = more signal, called active from +8 up or from −8 down
# [2] = small-molecule binders of probe aLefty1, primary screen, biochemical, small-molecule microarray, 635/667 nm fluorescence (AID 1153); conditions: higher = more signal;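 note: score merges spot fluorescence with signal-to-noise ratio from the scanned slide images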
# [3] = PSAC antagonists in infected red cells, primary screen, cell-based, P. falciparum Indochina, OD700, 1 h (AID 1154); conditions: P. falciparum Indochina infected RBC osmotic lysis, higher = more signal, called active from +8 up or from −8 down
# [4] = PSAC antagonists in infected red cells, primary screen, cell-based, P. falciparum Indochina, OD700, 2 h (AID 1155);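 note: lysis reports solute entry through the parasite surface anion channel PSAC; channel blockers reduce lysis of infected cells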; conditions: P. falciparum Indochina infected erythrocytes, osmotic lysis OD700; higher = more signal, called active from +8 up or from −8 down
# [5] = osmotic lysis modulators in infected erythrocytes, primary screen, PSAC antagonist project, cell-based, P. falciparum Indochina, OD700, 3 h (AID 1156); conditions: higher = more signal, called active from +8 up or from −8 down
# [6] = PSAC antagonists in infected red cells, primary screen, cell-based, P. falciparum Indochina, OD700, 18 h (AID 1157); conditions: P. falciparum Indochina infected erythrocytes, osmotic lysis OD700, 18 h; higher = more signal, called active from +8 up or from −8 down
# [7] = modulators of S6 phosphorylation in cells, primary screen, cell-based, A549, cytoblot, luminescence, serum-stimulated (AID 1158); conditions: A549 phospho-S6 cytoblot, 5 h, higher = more signal;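 note: serum-stimulated A549 lung adenocarcinoma cells; signal is phosphorylated S6 detected by cytoblot immunostaining with HRP secondary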
# [8] = target: NADPH oxidase 2 (Homo sapiens) (UniProt P04839); experiment: NOX2-dependent H2O2 signal modulators, primary screen, NOX inhibitor project, cell-based, HEK293-NOX2, PMA-stimulated, Amplex Red fluorescence (AID 1159); conditions: 45 min, higher = more signal, called active from +8 up or from −8 down; note: test concentration not given here
# [9] = target: NADPH oxidase 4 (Homo sapiens) (UniProt Q9NPH5); experiment: NOX4-dependent H2O2 signal modulators, primary screen, NOX inhibitor project, cell-based, HEK293-NOX4, tetracycline-induced, Amplex Red fluorescence (AID 1160); conditions: 45 min, higher = more signal, called active from +8 up or from −8 down
# [10] = target: NADPH oxidase 5 (Homo sapiens) (UniProt Q96PH1); experiment: NOX5-dependent H2O2 signal modulators, primary screen, NOX inhibitor project, cell-based, HEK293-NOX5, Amplex Red fluorescence (AID 1161); conditions: HEK293-NOX5, ionomycin, 45 min, higher = more signal
# [11] = A549 cell viability effects, profiling panel, calcein-AM fluorescence, 48 h, basal (AID 1162); conditions: higher = more signal; note: test concentration not given here
# [12] = adipocyte viability effects, profiling panel, cell-based, 3T3-L1 adipocytes, calcein-AM fluorescence, 48 h, basal (AID 1163); conditions: 3T3-L1 adipocytes viability, higher = more signal; note: test concentration not given here
# [13] = HepG2 cell viability effects, profiling panel, calcein-AM fluorescence, 48 h, basal (AID 1164); conditions: higher = more signal; note: test concentration not given here
# [14] = MM1S cell viability effects, profiling panel, calcein-AM fluorescence, 48 h, basal (AID 1165); conditions: higher = more signal;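 note: viability of MM1S multiple myeloma cells under basal unstimulated conditions; test concentration not given here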
# [15] = basal RPMI8226 viability, no added stimulus, profiling panel, cell-based, calcein-AM fluorescence, 48 h, PK04 Diversity Set (AID 1166); conditions: RPMI8226 myeloma viability, higher = more signal;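 note: cells grown under basal conditions without added stimulus; test concentration not given here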
# [16] = basal HepG2 mitochondrial membrane potential changes, profiling panel, cell-based, JC-1 fluorescence, 24 h, 100 nL compound (AID 1167); conditions: higher = more signal; note: test concentration not given here
# [17] = basal 3T3-L1 adipocyte mitochondrial potential changes, profiling panel, cell-based, JC-1 fluorescence, 3T3-L1 adipocytes, 24 h, 100 nL compound (AID 1168); conditions: JC-1 mitochondrial fluorescence, higher = more signal, called active from +8 up or from −8 down; note: test concentration not given here
# [18] = basal RPMI8226 mitochondrial membrane potential changes, profiling panel, cell-based, JC-1 fluorescence, 24 h, 100 nL compound (AID 1169); conditions: RPMI8226 myeloma, JC-1 mitochondrial potential fluorescence, higher = more signal; note: test concentration not given here
# [19] = basal MM1S mitochondrial membrane potential changes, profiling panel, cell-based, JC-1 fluorescence, 24 h, 100 nL compound (AID 1170); conditions: higher = more signal; note: test concentration not given here
# [20] = A549 lung cancer cell viability effects, profiling panel, resazurin fluorescence, 24 h, PK04 Diversity Set (AID 1171); conditions: higher = more signal, called active from +8 up or from −8 down; note: test concentration not given here
# Chain of NADPH oxidase 2 (Homo sapiens) (P04839 whole entry, looked up): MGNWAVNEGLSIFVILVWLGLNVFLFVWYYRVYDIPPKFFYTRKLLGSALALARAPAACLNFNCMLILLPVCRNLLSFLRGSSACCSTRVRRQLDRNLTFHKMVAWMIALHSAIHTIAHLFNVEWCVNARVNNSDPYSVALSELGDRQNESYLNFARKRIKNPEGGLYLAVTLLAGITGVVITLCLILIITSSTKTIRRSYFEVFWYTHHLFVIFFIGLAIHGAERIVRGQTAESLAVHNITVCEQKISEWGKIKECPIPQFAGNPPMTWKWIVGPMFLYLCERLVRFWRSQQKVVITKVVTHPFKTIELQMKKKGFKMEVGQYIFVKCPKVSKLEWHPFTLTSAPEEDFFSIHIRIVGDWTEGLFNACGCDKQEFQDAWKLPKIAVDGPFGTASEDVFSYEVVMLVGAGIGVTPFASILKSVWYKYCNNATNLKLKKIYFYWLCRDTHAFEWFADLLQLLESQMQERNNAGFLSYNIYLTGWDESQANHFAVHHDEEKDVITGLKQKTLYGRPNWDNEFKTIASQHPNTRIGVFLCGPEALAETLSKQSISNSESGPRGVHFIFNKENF
# Chain of NADPH oxidase 5 (Homo sapiens) (Q96PH1 whole entry, looked up): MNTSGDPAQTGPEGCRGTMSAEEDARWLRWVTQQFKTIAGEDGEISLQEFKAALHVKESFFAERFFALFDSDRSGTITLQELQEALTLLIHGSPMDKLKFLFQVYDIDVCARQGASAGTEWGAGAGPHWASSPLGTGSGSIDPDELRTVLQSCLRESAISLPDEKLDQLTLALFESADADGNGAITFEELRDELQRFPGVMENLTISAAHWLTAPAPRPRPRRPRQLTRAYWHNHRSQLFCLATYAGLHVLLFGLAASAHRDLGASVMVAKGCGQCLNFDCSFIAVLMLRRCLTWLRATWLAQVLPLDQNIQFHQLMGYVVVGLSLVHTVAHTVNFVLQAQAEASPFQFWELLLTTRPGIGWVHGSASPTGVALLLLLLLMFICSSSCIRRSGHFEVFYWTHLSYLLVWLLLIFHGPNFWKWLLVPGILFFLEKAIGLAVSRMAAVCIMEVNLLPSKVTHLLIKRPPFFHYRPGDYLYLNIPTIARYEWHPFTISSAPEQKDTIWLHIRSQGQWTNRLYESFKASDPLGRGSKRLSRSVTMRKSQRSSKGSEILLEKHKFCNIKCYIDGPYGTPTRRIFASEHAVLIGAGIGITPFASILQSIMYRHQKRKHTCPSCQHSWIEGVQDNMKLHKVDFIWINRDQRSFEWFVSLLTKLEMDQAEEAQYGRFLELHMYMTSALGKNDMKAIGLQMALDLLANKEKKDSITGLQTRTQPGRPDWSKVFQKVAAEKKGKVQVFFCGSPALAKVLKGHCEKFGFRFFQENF
# Chain of NADPH oxidase 4 (Homo sapiens) (Q9NPH5 whole entry, looked up): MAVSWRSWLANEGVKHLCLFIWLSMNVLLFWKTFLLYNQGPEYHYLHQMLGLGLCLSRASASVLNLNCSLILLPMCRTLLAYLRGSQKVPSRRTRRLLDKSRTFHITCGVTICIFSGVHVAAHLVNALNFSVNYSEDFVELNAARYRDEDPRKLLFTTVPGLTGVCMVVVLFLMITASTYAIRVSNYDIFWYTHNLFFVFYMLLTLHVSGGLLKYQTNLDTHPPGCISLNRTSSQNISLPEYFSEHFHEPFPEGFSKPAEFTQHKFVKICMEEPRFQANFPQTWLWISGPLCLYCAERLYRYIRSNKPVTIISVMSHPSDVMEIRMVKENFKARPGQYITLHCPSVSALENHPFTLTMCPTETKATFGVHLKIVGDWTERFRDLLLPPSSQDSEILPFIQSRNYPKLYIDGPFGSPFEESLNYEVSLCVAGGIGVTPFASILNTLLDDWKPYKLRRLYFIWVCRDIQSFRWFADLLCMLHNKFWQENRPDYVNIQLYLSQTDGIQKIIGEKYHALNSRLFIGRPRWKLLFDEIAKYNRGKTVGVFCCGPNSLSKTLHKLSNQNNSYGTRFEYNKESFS
SMILES,z-score [1],composite z-score [2],z-score [3],z-score [4],z-score [5],z-score [6],z-score [7],z-score [8],z-score [9],z-score [10],z-score [11],z-score [12],z-score [13],z-score [14],z-score [15],z-score [16],z-score [17],z-score [18],z-score [19],z-score [20]
O[C@@H](Cc1ccccc1)[C@H]1C2C=CCCC(c3ccccc3)=C2CN1Cc1cccc(Cl)c1 (stereo not given in full),3.28 (inactive),-0.104,4.33 (inactive),0.669 (inactive),1.16 (inactive),0.476 (inactive),0.459,-0.384 (inactive),-0.868 (inactive),-0.41,1.89,0.101,0.662,-3.27,-3.43,0.514,-0.366 (inactive),-1.09,-0.823,0.75 (inactive)
C=C(CCCC)C(=O)CC[C@@H](OC(C)=O)c1cccc(OCCO)c1,-0.462 (inactive),-0.101,2.82 (inactive),1.81 (inactive),-1.27 (inactive),0.822 (inactive),0.0149,-1.14 (inactive),-1.3 (inactive),-3.02,-0.985,-1.33,-2.45,-2.53,-2.28,-0.974,-0.673 (inactive),0.452,-0.238,-0.713 (inactive)
CO[C@H]1COC(=O)[C@H](C)NC(=O)[C@@H](C)COC(=O)CC=C[C@@H]1C,0.66 (inactive),-0.251,0.945 (inactive),0.54 (inactive),0.795 (inactive),0.465 (inactive),0.0768,-0.835 (inactive),0.412 (inactive),0.193,-0.0101,0.0176,-0.368,-0.303,0.693,-0.176,-1.32 (inactive),-0.282,-0.863,-0.162 (inactive)
O=C1O[C@@H](c2ccccc2)[C@@H](c2ccccc2)N2[C@@H](c3ccc(OCCO)cc3)[C@]3(C(=O)Nc4ccccc43)[C@@H](C(=O)N3CCN(c4ncccn4)CC3)[C@H]12,0.777 (inactive),-0.0347,17.4 (active),3.91 (inactive),2.06 (inactive),1.28 (inactive),-0.183,1.09 (inactive),0.368 (inactive),1,-0.47,-0.888,0.834,-0.138,0.229,-0.679,0.339 (inactive),-0.842,-0.779,0.42 (inactive)
CC(C)NC(=O)[C@@]1(C)c2ccccc2C(=O)N(Cc2cc(F)cc(C(F)(F)F)c2)[C@H]1c1ccc(CO)cc1,0.0051 (inactive),-0.21,7.03 (inactive),0.429 (inactive),0.943 (inactive),0.0608 (inactive),-0.191,0.162 (inactive),0.696 (inactive),-0.117,0.0549,-0.866,-0.135,-0.0517,0.223,0.863,-0.327 (inactive),0.102,-0.542,0.166 (inactive)
CCOC(=O)[C@H](Cc1ccccc1)NC(=O)CCC1CC(OC(=O)NCc2ccc3c(c2)OCO3)CC2(CCCC(COC(=O)NCC(c3ccccc3)c3ccccc3)O2)O1 (stereo not given in full),1.13 (inactive),-0.0046,13.8 (active),4.29 (inactive),0.394 (inactive),1.3 (inactive),0.0394,-0.742 (inactive),0.406 (inactive),0.491,1.85,-0.683,-0.538,-3.38,-3.61,1.37,-0.717 (inactive),-0.77,-1.95,0.174 (inactive)
CO[C@@H]1COC(=O)CC=C[C@@H](C)COC(=O)[C@H](COCc2ccccc2)NC(=O)CC=C[C@H]1C,-0.0825 (inactive),-0.363,0.391 (inactive),0.331 (inactive),0.195 (inactive),0.403 (inactive),-0.186,0.978 (inactive),-1.24 (inactive),0.941,0.248,0.268,0.351,-0.987,-0.382,0.575,-0.407 (inactive),-0.873,1.61,-0.653 (inactive)
CC1CC/C=C\[C@H]2OC34C=CCN(Cn5nnc6ccccc65)C(=O)[C@H]3N(CCO)C(=O)[C@@H]4C2C(=O)O1 (stereo not given in full),2.49 (inactive),-0.155,2.87 (inactive),0.218 (inactive),-1.23 (inactive),-0.752 (inactive),1.03,1.44 (inactive),0.285 (inactive),2.67,-0.338,1.11,-0.447,0.0362,0.134,-0.153,-0.798 (inactive),0.691,0.206,0.676 (inactive)
CCOC(=O)[C@H](CC(C)C)NC(=O)CCC1CC(OC(=O)NCc2cccc3ccccc23)CC2(CCCC(COC(=O)NCCN3CCOCC3)O2)O1 (stereo not given in full),-2.17 (inactive),-0.275,-0.839 (inactive),-0.655 (inactive),-2.08 (inactive),-0.709 (inactive),0.0369,0.428 (inactive),0.647 (inactive),-0.0177,0.609,0.0174,-0.667,0.109,-0.275,-0.084,-1.16 (inactive),-0.268,-0.166,1.29 (inactive)
COCCOC(=O)N1C(=O)[C@@]2(c3cc(C#Cc4ccc(OC)cc4)ccc31)[C@H](C(=O)N1CCN(c3ncccn3)CC1)[C@H]1C(=O)O[C@H](c3ccccc3)[C@H](c3ccccc3)N1[C@@H]2c1ccc(OCCO)cc1,-0.541 (inactive),0.327,10.1 (active),2.52 (inactive),0.493 (inactive),1.04 (inactive),-0.21,1.51 (inactive),0.337 (inactive),-0.0992,-0.758,0.717,0.0264,-1.01,0.581,0.331,3.91 (inactive),-0.453,-0.885,-0.212 (inactive)
C=C(COC)/C(=C/C[C@H](OC(=O)c1ccncc1)c1ccc(CO)o1)c1cc(C(=O)OC)ccc1OC,0.165 (inactive),0.188,2.65 (inactive),0.189 (inactive),0.656 (inactive),0.013 (inactive),-0.0278,-0.564 (inactive),0.0937 (inactive),-0.413,-1.2,-0.256,-0.981,-0.43,-0.111,-0.47,-1.01 (inactive),0.126,0.00652,0.451 (inactive)
O=C1[C@H]2[C@H]3[C@H](O)[C@H](O)CC(=NOCc4ccccc4)[C@@H]3CC[C@H]2C(=O)N1Cc1ccccc1,0.569 (inactive),-0.147,0.124 (inactive),0.321 (inactive),0.0319 (inactive),0.627 (inactive),-0.618,-0.85 (inactive),0.433 (inactive),0.326,-0.618,-0.176,-0.851,0.188,-0.16,-0.169,-0.399 (inactive),-0.164,-0.926,1.59 (inactive)
C[C@@H](c1ccccc1)N1C(=O)[C@H]2[C@H]3[C@H](O)[C@H](O)CC(=NNC(=O)OCc4ccccc4)[C@H]3CC[C@H]2C1=O,0.645 (inactive),0.107,3.27 (inactive),1.03 (inactive),0.0197 (inactive),0.0072 (inactive),0.296,0.982 (inactive),1.08 (inactive),0.412,-0.34,-0.903,-0.208,-0.0615,0.127,-1.05,-0.0829 (inactive),0.502,0.00989,-0.0339 (inactive)
NCCCCCNC(=O)[C@@H]1C[C@@H]2C(=O)N3CCC[C@H]3C(=O)N2[C@@H]1c1cccc(OCCO)c1,-0.221 (inactive),1.55,3.25 (inactive),0.506 (inactive),0.744 (inactive),0.0814 (inactive),0.0413,2.41 (inactive),1.19 (inactive),0.961,-0.323,0.571,-0.168,0.0689,0.0959,-1.5,-0.812 (inactive),0.167,0.543,0.142 (inactive)
CC(CCC(=O)OC[C@H]1O[C@H](C#Cc2ccccc2)C=C[C@@H]1Oc1ccc(C)cc1)=NO[C@@H](C)c1cn([C@H](CO)Cc2ccccc2)nn1,-0.913 (inactive),-0.247,10.5 (active),0.542 (inactive),1.78 (inactive),-1.05 (inactive),0.672,-1.54 (inactive),-0.298 (inactive),-0.428,-0.487,0.725,-0.982,-0.622,-2.17,0.453,-0.346 (inactive),0.496,-0.0262,0.555 (inactive)
O=C1C[C@@H](O)[C@@H](O)[C@@H]2[C@@H]3C(=O)N(c4cccc(Oc5ccccc5)c4)C(=O)[C@@H]3CC[C@@H]12,-0.268 (inactive),-0.0652,0.956 (inactive),-0.329 (inactive),0.406 (inactive),0.0818 (inactive),-0.363,-0.837 (inactive),-0.154 (inactive),0.558,0.494,-0.202,-0.323,0.309,-0.0677,-0.0107,0.615 (inactive),0.54,0.531,-0.187 (inactive)
COCCOC(=O)N1C(=O)[C@@]2(c3cc(C#Cc4ccc(OC)cc4)ccc31)[C@H](c1ccc(O)cc1)N1[C@H](c3ccccc3)[C@H](c3ccccc3)OC(=O)[C@H]1[C@@H]2C(N)=O,0.0372 (inactive),-0.303,6.02 (inactive),1.5 (inactive),-0.407 (inactive),0.954 (inactive),-0.0604,0.782 (inactive),0.689 (inactive),0.305,-0.64,0.38,-0.531,-2.08,-3.7,-1.74,0.563 (inactive),-0.896,-0.721,-1.51 (inactive)
